Experimental data reported in PubChem BioAssay (NCI).
About 83,000 compounds went through this panel and 20% of them were active in at least one assay; those are over-represented in the sample as a whole.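 Single-dose data. Exposure time 48 hours. Values below 10 considered active.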 A number with no mark means an inactive call. Calls of active or inactive are those of the source.

These molecules were tested on HL-60(TB) leukemia (assay: NCI-60 one-dose screen, 48 h (100 = growth as untreated, 0 = no growth, -100 = all killed)). Settings: 10 µM unless noted.

Structure (SMILES) | growth
CCO/C=N/C1=C(C#N)C(c2ccc(Cl)cc2)c2sc3c(F)cccc3c2O1 (centres undefined) | 56.2%
O=C1OCC2=C1C(c1cccc(Cl)c1)c1cc3c(cc1N2CCO)OCO3 (centres undefined) | -19.3% (active)
COc1ccccc1OCC(=O)Nc1sc2c(c1C(N)=O)CCC2 | 50.1%
C#CCOc1cccc(-c2ncnc3cc(NC(=O)CCl)ccc23)c1 | -29.7% (active)
Cc1cccc(NC(=O)CSc2nc3ccc([N+](=O)[O-])cc3[nH]2)c1 | 86.1%
Nc1ncc(-c2ccc3ncnc(N4CCc5cc(F)c(Cl)cc54)c3c2)cc1C(F)(F)F | 21.5%
COc1ccc(S(=O)(=O)n2cc(C(=O)C(=O)Nc3ccncc3)c3ccccc32)cc1F | -46.4% (active)
Clc1ccc2c(c1)C(c1c[nH]c3ccccc13)(c1c[nH]c3ccccc13)CCO2 | 82%
Cc1ccccc1NC(=O)NC(CC(N)=O)c1ccc2c(c1)nc(-c1cccc(Oc3ccc(C(C)(C)C)cc3)c1)n2CCCN1CCCCC1C (centres undefined) | -3.28% (active)
CC(=O)[C@H]1CC[C@H]2[C@@H]3CC[C@@H]4CC=C(C=O)C[C@]4(C)[C@H]3CC[C@]12C | 78.2%
CCN(CC)CCCC(C)Nc1ccnc2cc(Cl)c(SCc3ccccc3)cc12 (centres undefined) | -64.8% (active)
COc1ccc(S(=O)(=O)NCCNc2nccc(-c3c(-c4ccccc4)nc4sccn34)n2)cc1 | 25.4%
COc1ccc(C2=Nc3c(N)ncnc3NC(c3ccc4c(c3)OCO4)C2)cc1 (centres undefined) | 124%
COc1cc2c(cc1OC)-c1ccc3cc4c(cc3c1N(CCN1CCCC1)C2)OCO4 | -39.7% (active)
